From PubChem BioAssay (Tox21)
Inconclusive results are not listed. Activity calls are given as the source filed them. Unless noted, calls come from the whole dose curve; as a rule, active = well fitted curve in the direction sought with a large enough effect in the repeat runs; inconclusive = weak or mixed curves; inactive = no such curve, though single readings can be large; an effect the other way counts as inactive or inconclusive.

Tests used:
[1] = qHTS assay to test for compound auto fluorescence at 535 nm (green) in HEK293 cells (AID 720680)
[2] = qHTS assay to test for compound auto fluorescence at 535 nm (green) in HEK293 cell free culture (AID 720682)
Summary of the method: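 Compounds were pin-transferred into cell-free DMEM with 10% FBS, and green fluorescence was read at excitation 485 nm and emission 535 nm. Intensities were expressed as fluorescein-equivalent values.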

[3] = qHTS assay to test for compound auto fluorescence at 590 nm (red) in HEK293 cell free culture (AID 720683)
Summary of the method: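 Tox21 10K library compounds were pinned into cell-free DMEM with 10% FBS and fluorescence was read at excitation 540 nm. Activity is expressed as Rose Bengal sodium equivalency.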

[4] = qHTS assay to test for compound auto fluorescence at 590 nm (red) in HepG2 cell free culture (AID 720684)
Summary of the method: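 Measured in medium alone (MEM containing 10% FBS) following pintool addition of compound; emission at 590 nm with 540 nm excitation, referenced to Rose Bengal sodium.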

[5] = qHTS assay to test for compound auto fluorescence at 460 nm (blue) in HepG2 cell free culture (AID 720685)
Summary of the method: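 Compound (23 nL) or DMSO pinned into cell-free MEM with 10% FBS; blue fluorescence read at 405/460 nm excitation/emission, expressed as auto-fluorescence equivalency to triamterene.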

[6] = qHTS assay to test for compound auto fluorescence at 535 nm (green) in HepG2 cell free culture (AID 720686)
[7] = qHTS assay to test for compound auto fluorescence at 460 nm (blue) in HepG2 cells (AID 720687)
Summary of the method: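 Cells (2,000/well in MEM with 10% FBS) attached overnight at 37 C, then were exposed to compound or DMSO for 1 hr at 37 C, 5% CO2. Fluorescence read at Ex/Em 405/460 nm, expressed as triamterene-equivalent signal.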

[8] = target: Glucocorticoid receptor (Homo sapiens) (UniProt P04150); test: qHTS assay to identify small molecule agonists of the glucocorticoid receptor (GR) signaling pathway (AID 720691; active = well fitted activation curve with a large enough effect in the signal ratio in the repeat runs, not every such curve was filed as active; the % refers to the signal ratio; note: potency is the fitted concentration of half-maximal effect)
Summary of the method: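 GR-bla HeLa cells carrying a GRE-driven beta-lactamase reporter, exposed to compounds for 18 h at 37 C. Reporter activation read as fluorescence after 2 h with LiveBLAzer B/G FRET substrate at room temperature.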

[9] = qHTS assay to identify small molecule antagonists of the glucocorticoid receptor (GR) signaling pathway - cell viability counter screen (AID 720693); note: nearly all actives have a fitted effect of over 55% in size
[10] = qHTS assay to identify small molecule antagonists of the androgen receptor (AR) signaling pathway - cell viability counter screen (AID 743033; note: nearly all actives have a fitted effect of over 45% in size)
[11] = qHTS assay to identify small molecule antagonists of the androgen receptor (AR) signaling pathway using the MDA cell line - cell viability counter screen (AID 743041; note: nearly all actives have a fitted effect of over 45% in size)
Summary of the method: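 Viability counter screen run alongside the AR antagonist reporter: cells seeded 5 h before compound, R1881 added, 16 h incubation at 37C without CO2, fluorescent CellTiter-Fluor signal quantified.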

[12] = qHTS assay for identifying genotoxic compounds that show differential cytotoxicity against isogenic chicken DT40 cell lines with known DNA damage response pathways - wild type cell line (AID 743012); note: nearly all actives have a fitted effect of over 60% in size
Summary of the method: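 Wild-type DT40 cells (300/well) exposed to compounds for 40 hours at 37 C/5% CO2. Viability read by CellTiter-Glo luminescence after 30 min at room temperature.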

[13] = qHTS assay for identifying genotoxic compounds that show differential cytotoxicity against isogenic chicken DT40 cell lines with known DNA damage response pathways - Rad54/Ku70 mutant cell line (AID 743015); note: nearly all actives have a fitted effect of over 60% in size
[14] = target: Glucocorticoid receptor (Homo sapiens) (UniProt P04150); test: qHTS assay to identify small molecule antagonists of the glucocorticoid receptor (GR) signaling pathway (AID 720692; active = well fitted inhibition curve with a large enough effect in the signal ratio in the repeat runs, not every such curve was filed as active; the % refers to the signal ratio)
Summary of the method: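 GR-bla HeLa cells carrying a GRE-driven beta-lactamase reporter received compound after 4 h plating, then dexamethasone (5 nM final). After 18 h at 37C, the FRET substrate was loaded for 2 h at room temperature and fluorescence read.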

[15] = qHTS assay for identifying genotoxic compounds that show differential cytotoxicity against isogenic chicken DT40 cell lines with known DNA damage response pathways - Rev3 mutant cell line (AID 743014); note: nearly all actives have a fitted effect of over 55% in size
[16] = target: Androgen receptor (Homo sapiens) (UniProt P10275); test: qHTS assay to identify small molecule antagonists of the androgen receptor (AR) signaling pathway (AID 743035; active = well fitted inhibition curve with a large enough effect in the signal ratio in the repeat runs, not every such curve was filed as active; the % refers to the signal ratio)
Summary of the method: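 HEK293 cells stably carrying UAS-beta-lactamase reporter, 2,000/well, given compounds plus R1881 agonist and incubated 16 h at 37C. LiveBLAzer B/G FRET substrate then added for 2 h at room temperature before fluorescence reading.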

[17] = target: Androgen receptor (Homo sapiens) (UniProt P10275); test: qHTS assay to identify small molecule agonists of the androgen receptor (AR) signaling pathway (AID 743036; active = well fitted activation curve with a large enough effect in the signal ratio in the repeat runs, with a control signal flat, not every such curve was filed as active; the % refers to the signal ratio)
Summary of the method: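 Activation was read as beta-lactamase FRET signal from LiveBLAzer B/G substrate, added for 2 h at room temperature. Before that, GeneBLAzer AR-UAS-bla GripTite (HEK293) cells had 16 h compound exposure at 37C.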

[18] = target: Androgen receptor (Homo sapiens) (UniProt P10275); test: qHTS assay to identify small molecule agonists of the androgen receptor (AR) signaling pathway using the MDA cell line (AID 743040; note: nearly all actives have a fitted effect of over 20% in size)
Summary of the method: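 Luminescence from ONE-Glo, read after 30 min at room temperature, reflects MMTV-driven luciferase in MDA-kb2 cells (AR- and GR-responsive). Treatment lasted 16 h at 37C, 0% CO2.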

[19] = target: Androgen receptor (Homo sapiens) (UniProt P10275); test: qHTS assay to identify small molecule antagonists of the androgen receptor (AR) signaling pathway using the MDA cell line (AID 743042; note: nearly all actives have a fitted effect of over 55% in size)
Summary of the method: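 MDA-kb2 cells (human breast carcinoma, stably carrying an MMTV-luciferase reporter responsive to AR and GR) were plated at 3,000 cells/well and preincubated 5 hr at 37C, then given compound plus R1881 agonist for 16 h. ONE-Glo luminescence was read.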
% is set by controls: 0 for no effect and ±100 for the full control effect.

Chain of Glucocorticoid receptor (Homo sapiens) (P04150 whole entry, looked up): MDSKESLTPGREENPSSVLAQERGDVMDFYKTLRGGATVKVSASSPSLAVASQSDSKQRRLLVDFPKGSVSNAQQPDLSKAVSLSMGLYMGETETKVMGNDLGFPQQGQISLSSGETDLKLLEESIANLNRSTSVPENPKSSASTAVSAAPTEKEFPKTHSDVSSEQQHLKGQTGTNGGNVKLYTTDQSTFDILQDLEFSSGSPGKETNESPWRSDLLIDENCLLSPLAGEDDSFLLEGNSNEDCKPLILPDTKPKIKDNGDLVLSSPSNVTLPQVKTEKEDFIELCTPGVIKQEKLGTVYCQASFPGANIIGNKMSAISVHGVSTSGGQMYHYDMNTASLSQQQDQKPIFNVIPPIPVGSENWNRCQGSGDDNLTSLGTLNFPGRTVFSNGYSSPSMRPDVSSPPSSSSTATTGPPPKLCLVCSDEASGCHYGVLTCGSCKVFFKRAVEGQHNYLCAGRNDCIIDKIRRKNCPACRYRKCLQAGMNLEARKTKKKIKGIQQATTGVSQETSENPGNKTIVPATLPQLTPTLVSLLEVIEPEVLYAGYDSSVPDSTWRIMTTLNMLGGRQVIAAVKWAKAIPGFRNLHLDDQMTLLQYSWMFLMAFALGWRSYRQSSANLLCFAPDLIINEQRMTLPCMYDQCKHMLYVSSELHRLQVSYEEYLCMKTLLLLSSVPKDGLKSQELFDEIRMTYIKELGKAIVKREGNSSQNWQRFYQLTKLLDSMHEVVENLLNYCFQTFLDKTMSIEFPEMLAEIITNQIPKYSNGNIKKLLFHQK
Chain of Androgen receptor (Homo sapiens) (P10275 whole entry, looked up): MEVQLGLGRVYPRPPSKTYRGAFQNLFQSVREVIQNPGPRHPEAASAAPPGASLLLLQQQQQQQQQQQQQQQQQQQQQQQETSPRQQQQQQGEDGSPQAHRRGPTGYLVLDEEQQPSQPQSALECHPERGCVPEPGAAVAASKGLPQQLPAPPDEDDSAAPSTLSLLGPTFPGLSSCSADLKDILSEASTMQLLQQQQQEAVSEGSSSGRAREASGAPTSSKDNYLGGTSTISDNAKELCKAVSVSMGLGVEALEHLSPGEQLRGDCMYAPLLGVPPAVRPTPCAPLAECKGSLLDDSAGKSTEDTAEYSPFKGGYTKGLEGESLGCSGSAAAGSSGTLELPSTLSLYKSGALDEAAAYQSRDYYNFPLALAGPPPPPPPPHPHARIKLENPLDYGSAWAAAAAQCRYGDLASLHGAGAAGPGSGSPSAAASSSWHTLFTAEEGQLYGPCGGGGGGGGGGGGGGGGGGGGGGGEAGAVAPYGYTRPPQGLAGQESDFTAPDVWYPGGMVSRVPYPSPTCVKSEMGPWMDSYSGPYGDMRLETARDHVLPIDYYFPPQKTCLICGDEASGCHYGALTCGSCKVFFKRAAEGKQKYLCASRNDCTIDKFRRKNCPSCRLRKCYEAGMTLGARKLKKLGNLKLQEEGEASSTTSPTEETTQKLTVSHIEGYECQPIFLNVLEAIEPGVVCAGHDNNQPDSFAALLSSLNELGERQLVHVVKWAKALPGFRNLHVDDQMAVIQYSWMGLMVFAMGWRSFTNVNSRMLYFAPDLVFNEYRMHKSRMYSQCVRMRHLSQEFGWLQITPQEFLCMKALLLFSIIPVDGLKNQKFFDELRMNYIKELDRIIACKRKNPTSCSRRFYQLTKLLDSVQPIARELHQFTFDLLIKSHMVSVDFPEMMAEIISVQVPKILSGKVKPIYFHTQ

CCN1CCCC(OC(=O)C(c2ccccc2)c2ccccc2)C1 (stereo not drawn)
inactive: fluorescence, % of fluorescein [1] -0.0754% [at 18.6 µM] | activity change [2] 0.0002% [at 18.6 µM] | fluorescence, % of fluorescent control [3] 0.138% [at 18.6 µM] | fluorescence, % of Rose Bengal [4] 0.44% [at 18.6 µM] | fluorescence, % of fluorescent control [5] -0.0343% [at 18.6 µM] | fluorescence, % of fluorescein control [6] 0.088% [at 18.6 µM] | fluorescence, % of fluorescent control [7] 0.0078% [at 18.6 µM] | Potency [8] | outcome [9] | outcome [10] | Potency [11]

CCCCCCC(CCCCCCCCCCC(=O)OCC(COC(C)=O)OC(C)=O)OC(C)=O (stereo not drawn)
inactive: outcome [1] | outcome [2] | outcome [3] | outcome [4] | Potency [5] | outcome [6] | Potency [7] | Potency [8] | outcome [9] | Potency [12] | Potency [13] | outcome [10] | Potency [11]

CCC(=O)Nc1cccc(N)c1
inactive: outcome [1] | outcome [2] | outcome [3] | outcome [4] | Potency [5] | outcome [6] | Potency [7] | Potency [8] | Potency [14] | outcome [9] | Potency [15] | Potency [13] | outcome [10] | Potency [11]

OCCCCCCO
inactive: outcome [1] | outcome [2] | outcome [3] | outcome [4] | Potency [5] | Potency [7] | Potency [8] | outcome [9] | Potency [12] | Potency [15] | Potency [13] | outcome [10] | Potency [11]

CCc1cc(S(=O)(=O)O)c2cc(C(C)C)cccc1-2
inactive: outcome [1] | outcome [2] | outcome [3] | outcome [4] | Potency [5] | outcome [6] | Potency [7] | Potency [8] | Potency [14] | outcome [9] | Potency [12] | Potency [13] | outcome [10] | Potency [11]

C1COCCO1
inactive: outcome [1] | outcome [2] | outcome [3] | outcome [4] | Potency [5] | outcome [6] | Potency [7] | Potency [12] | Potency [13] | outcome [10] | Potency [16] | outcome [17] | Potency [18] | Potency [11] | outcome [19]

Nc1cc(C(Cl)=C(Cl)Cl)c(S(N)(=O)=O)cc1S(N)(=O)=O
inactive: outcome [1] | outcome [2] | outcome [3] | outcome [4] | Potency [5] | outcome [6] | Potency [7] | Potency [8] | Potency [14] | outcome [9] | Potency [13] | outcome [10] | Potency [11]

CN(C)CCOC(c1ccc(Cl)cc1)c1ccccn1 (stereo not drawn)
inactive: outcome [1] | outcome [2] | outcome [3] | outcome [4] | Potency [5] | outcome [6] | Potency [7] | Potency [8] | Potency [14] | outcome [9] | Potency [15] | Potency [13] | outcome [10] | Potency [11]

COc1nc(C)nc(N)n1
inactive: outcome [1] | outcome [2] | outcome [3] | outcome [4] | Potency [5] | Potency [7] | Potency [14] | Potency [15] | Potency [13] | outcome [10] | Potency [11]

CC(C)[N+](C)(C)CC(O)COc1cccc2ccccc12 (stereo not drawn)
inactive: outcome [1] | outcome [2] | outcome [3] | outcome [4] | Potency [5] | Potency [7] | Potency [8] | Potency [14] | outcome [9] | Potency [12] | Potency [15] | Potency [13] | outcome [10] | Potency [11]

CC(=O)c1ccc(C)cc1
inactive: outcome [1] | outcome [2] | outcome [3] | outcome [4] | Potency [5] | outcome [6] | Potency [7] | Potency [8] | outcome [9] | Potency [12] | Potency [15] | Potency [13] | outcome [10] | Potency [11]

C[C@H](O)C(=O)Nc1c(I)c(C(=O)NC(CO)CO)c(I)c(C(=O)NC(CO)CO)c1I
active: Potency [8] 6.44 µM
inactive: fluorescence, % of fluorescein [1] -0.048% [at 18.6 µM] | activity change [2] 0.0506% [at 18.6 µM] | fluorescence, % of fluorescent control [3] 0.0628% [at 18.6 µM] | fluorescence, % of Rose Bengal [4] 0.0851% [at 18.6 µM] | fluorescence, % of fluorescent control [5] -0.0806% [at 18.6 µM] | fluorescence, % of fluorescein control [6] -0.0219% [at 18.6 µM] | fluorescence, % of fluorescent control [7] -0.0019% [at 18.6 µM] | outcome [9] | Potency [12] | Potency [13] | Potency [11]

NS(=O)(=O)c1cc2c(cc1C(F)(F)F)NC(Cc1ccccc1)NS2(=O)=O (stereo not drawn)
inactive: fluorescence, % of fluorescein [1] 0.103% [at 18.6 µM] | activity change [2] 0.196% [at 18.6 µM] | fluorescence, % of fluorescent control [3] 0.0682% [at 18.6 µM] | fluorescence, % of Rose Bengal [4] -0.15% [at 18.6 µM] | fluorescence, % of fluorescent control [5] -0.0286% [at 18.6 µM] | fluorescence, % of fluorescein control [6] -0.0871% [at 18.6 µM] | fluorescence, % of fluorescent control [7] 0.0124% [at 18.6 µM] | outcome [9] | Potency [12] | Potency [13] | outcome [10] | Potency [16] | outcome [17] | Potency [18] | Potency [11] | outcome [19]

NS(=O)(=O)c1cc(C2(O)NC(=O)c3ccccc32)ccc1Cl (stereo not drawn)
inactive: fluorescence, % of fluorescein [1] 0.0145% [at 18.6 µM] | activity change [2] 0.0635% [at 18.6 µM] | fluorescence, % of fluorescent control [3] 0.411% [at 18.6 µM] | fluorescence, % of Rose Bengal [4] 0.348% [at 18.6 µM] | fluorescence, % of fluorescent control [5] 0.0381% [at 18.6 µM] | fluorescence, % of fluorescein control [6] 0.0502% [at 18.6 µM] | fluorescence, % of fluorescent control [7] -0.125% [at 18.6 µM] | Potency [8] | Potency [14] | Potency [12] | Potency [15] | Potency [13] | outcome [10] | Potency [11]
